m5-HT2A agonist: activates the mouse 5-HT2A serotonin receptor; P35363; CHO-K1 mHTR2A beta-arrestin complementation, luminescence; percent of 30 µM serotonin response; activation, % at 7.6 µM; hit rate 0.66% among 360,000; AID 624169;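 active = activation above a run cutoff, the mean activation of all tested compounds plus 3 SD, cut at about 14% in these data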;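 note: 0% = plate median of compound wells and 100% = 30 µM serotonin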
GASC-1 inh: inhibitors of human GASC-1 (JMJD2C) demethylase; Q9H3R0; GST-JMJD2C(1-420) H3K9me3 demethylation, DELFIA europium; inhibition, % at 2.35 µM; hit rate 0.069% among 330,000;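 active = more than half of a compound's replicate wells show inhibition beyond 50%, single wells judged on their own value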;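 note: signal counts dimethyl H3K9 product captured on neutravidin plate; 0% = median of DMSO wells and 100% = 0.3 times that DMSO median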
Exocytosis inh: blocks lytic granule exocytosis. AID 651702. hit rate 0.66% among 360,000. TALL-104 LAMP-1 surface exposure, flow cytometry; cells stimulated with thapsigargin and PMA. inhibition, % at 10 µM;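 active = inhibition above about 55%, limit read from the data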
MEX-5 binding: C. elegans MEX-5 TCR-2 RNA binding activity; AID 1832; activity score (negative = inhibition of binding), % at 10 µM; hit rate 0.38% among 300,000; MEX-5/FITC-TCR2 RNA binding, fluorescence polarization; active compounds read low; Q9XUB2;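 active = inhibition past about -25% in most replicates, and total fluorescence under double the plate's negative control median, limit read from the data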;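 note: 0% = DMSO and -100% = 5 µM competing unlabeled TCR2 RNA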
Target sequence (Q9XUB2 whole entry, looked up): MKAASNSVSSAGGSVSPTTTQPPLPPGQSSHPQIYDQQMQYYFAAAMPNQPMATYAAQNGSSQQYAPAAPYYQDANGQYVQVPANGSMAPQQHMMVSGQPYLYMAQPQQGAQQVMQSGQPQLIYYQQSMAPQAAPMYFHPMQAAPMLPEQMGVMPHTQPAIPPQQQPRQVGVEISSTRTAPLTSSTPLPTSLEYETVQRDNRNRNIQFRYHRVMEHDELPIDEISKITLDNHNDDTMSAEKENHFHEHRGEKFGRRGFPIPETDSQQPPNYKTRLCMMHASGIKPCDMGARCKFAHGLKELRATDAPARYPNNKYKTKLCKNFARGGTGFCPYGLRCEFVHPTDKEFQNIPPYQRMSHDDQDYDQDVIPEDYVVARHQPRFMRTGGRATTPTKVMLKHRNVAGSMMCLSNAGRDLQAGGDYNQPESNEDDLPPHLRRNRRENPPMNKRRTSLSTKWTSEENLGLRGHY
V-ATPase pHluor: regulators of yeast V-ATPase proton transport; S. cerevisiae, pHLuorin cytosolic pH fluorescence; response, % at 10 µM; hit rate 0.37% among 350,000; AID 504577; in the data active = response mostly above about 7.3%, no sharp cut-off; inactive = mostly below about 5.4%; note: actives read high
VLA-4 inh: inhibition in a human VLA-4 binding assay; P13612; VLA-4 expressing cells, ligand binding flow cytometry; inhibition, % (about 7 µM as worked out from the volumes in the protocol); hit rate 0.2% among 330,000; in the data active = inhibition above about 50%
Granule exo CP1: blocks lytic granule exocytosis. hit rate 11% among 1,500. shares compounds with Exocytosis inh. TALL-104 cells, LAMP-1 externalization, flow cytometry; stimulated with PMA plus thapsigargin. AID 651954. inhibition, % at 10 µM; in the data active = inhibition above about 60%;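 note: 0% = stimulated vehicle wells and 100% = unstimulated wells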
The depositor's hits bear a star; i = inactive; ? = inconclusive; nt = not tested or not shown. Compounds with a hit are over-represented: about 2.2% of the library has one in this group of screens.

SMILES	m5-HT2A agonist	GASC-1 inh	Exocytosis inh	MEX-5 binding	V-ATPase pHluor	VLA-4 inh	Granule exo CP1
CCOc1ccccc1N(CC(=O)NC1CCCCC1)S(=O)(=O)c1ccc(C)cc1	4	9	93*	0	-1	-1	-12
CCCOc1ccc(-c2nc(N3CCN(CC)CC3)c3ccccc3n2)cc1	-6	10	82*	3	4	11	-10
CCN(CC)C(=O)c1ccc(/C=C/c2c[nH]c3ccccc23)[n+](C)c1	-4	-19	-1	?	-4	-165	nt
COc1ccc(N2CCN(Cc3cc(=O)oc4cc(C)c(Cl)cc34)CC2)cc1	8	nt	0	1	1	12	nt
COc1ccc(Cl)c(-c2cc(C(=O)NCc3ccco3)[nH]n2)c1	-2	nt	-4	nt	nt	nt	nt
C[C@]12c3[nH]c4ccccc4c3CCN1C(=O)C(CC(=O)NCc1cccc(C(F)(F)F)c1)C[C@@H]2C(=O)N1CCOCC1 (stereo not given in full)	0	4	-1	nt	2	-19	nt
COC(C/C=C/[C@H](O)[C@@H](C)OCc1ccccc1)OC	5	1	96*	2	1	41	-5
Fc1ccc2[nH]c3c(N4CCN(c5ccccc5)CC4)ncnc3c2c1	1	-11	52	0	-5	-3	nt
c1ccc(CNc2c3ccccc3nc3ccccc23)cc1	7	-13	61*	-2	0	20	-4
CC(=O)N1c2ccccc2S(=O)(=O)c2c1ccc1ccccc21	1	nt	79*	nt	1	nt	-13
O=C(CCN1CCN(C(=O)c2ccccc2)CC1)c1ccc(Br)cc1	-5	-2	82*	-2	6	2	15
CCOC(=O)C(=CNc1ccccc1C)C(=O)OCC	5	9	-1	1	4	-1	nt
O=C(Nc1ccc(F)cc1)C1CCN(S(=O)(=O)c2ccc3[nH]c(=O)oc3c2)CC1	-2	29	8	2	3	1	nt
CCN(CC)CC(O)Cn1c(C)c(-c2ccccc2)c2cc([N+](=O)[O-])ccc21 (stereo not given)	-6	-2	58*	1	-86	0	10
COc1ccc(Nc2nc(-c3cccs3)cs2)c(OC)c1	1	7	0	-1	5	-4	nt
CCCn1nnnc1SCC(=O)NCc1ccc(OC)cc1	-3	31	3	2	1	-4	nt
CC(C)Nc1ncnc2c1ncn2[C@H]1CN(Cc2ccc(Cl)cc2)C[C@@H](CO)O1	0	nt	20	nt	nt	nt	nt
COc1ccccc1N(CC(=O)NCCc1ccccc1)C(=O)CCC(=O)Nc1cc(C)ccn1	9	-6	62*	-2	0	1	-14
Cc1cc(C)n(CCc2nc(-c3ccc(C)o3)cs2)n1	2	16	68*	-2	0	12	-3
CCN(CC)S(=O)(=O)c1cc(NC(=O)CNc2cccc(S(=O)(=O)N3CCOCC3)c2)ccc1C	2	-1	57*	-4	-1	-10	-5
COc1ccc(NC(=O)C2C(c3ccccc3)C2(Cl)Cl)c(OC)c1 (stereo not given)	11	-31	66*	0	-3	3	-14
Cc1cc(Nc2cccc(Cl)c2)nc(-c2ccccc2O)n1	-10	-1	56*	4	5	-1	-4
CSc1cccc(NC(=O)COC(=O)c2ccccn2)c1	3	5	17	nt	-3	-14	nt
Cc1nc(SCc2nc3cc(Cl)c(F)cc3[nH]2)c2oc3ccccc3c2n1	9	-3	-8	nt	2	-6	nt
Cc1ccc(Cl)cc1N1CCN(S(=O)(=O)c2cccc(S(=O)(=O)N3CCCC3)c2)CC1	-6	-3	77*	1	1	17	-7
SMILES	m5-HT2A agonist	GASC-1 inh	Exocytosis inh	MEX-5 binding	V-ATPase pHluor	VLA-4 inh	Granule exo CP1
O=C(COC(=O)c1ccc(Br)cc1)NCCC1=CCCCC1	8	-27	-2	0	0	3	nt
CC(=O)c1cccc(-c2ccnc3c2CC(C(=O)Nc2ccccc2)O3)c1 (stereo not given)	-4	nt	-2	nt	nt	nt	nt
CNC[C@H]1Oc2c(NS(=O)(=O)c3cccs3)cccc2C(=O)N([C@H](C)CO)C[C@@H]1C	3	31	77*	nt	8	11	-3
O=C(CC(Sc1ccc(Br)cc1)C(=O)O)c1ccc(F)cc1 (stereo not given)	0	1	69*	3	0	1	-13
Cc1ccc(NS(=O)(=O)c2cc(C(=O)NCc3cccnc3)ccc2C)cc1	-12	5	63*	-1	-1	9	-14
COC(=O)C1=C[C@@H](C(=O)OC)[C@@H]2C3=C(C(=O)C2(C)C)[C@H](C)n2c(=O)n(-c4ccccc4)c(=O)n2[C@@H]3C1	-4	-9	-9	0	2	25	nt
Oc1ccccc1-c1nc(NCc2ccco2)c2ccccc2n1	0	8	1	-10	9	-9	nt
CC(=O)Nc1ccc2sn(-c3ccccc3)c(=O)c2c1	1	nt	60*	nt	-1	nt	94*
O=C(CCCc1nc(-c2ccc(Cl)cc2)no1)NC1CCCC1	10	11	57*	0	3	-1	-13
COc1ccccc1Nc1nc(NCc2ccco2)c2ccccc2n1	-9	-6	99*	1	0	6	23
Cc1cc(N2CCN(c3nc(-c4ccc([N+](=O)[O-])cc4)cs3)CC2)c2ccccc2n1	-1	-7	66*	0	3	0	79*
Cn1nc(C(C)(C)C)cc1NC(=O)C1(C)CCN1C(=O)c1ccccc1CCc1ccccc1 (stereo not given)	-7	nt	98*	nt	nt	nt	-4
N#CC1=C(N)C(C#N)(C#N)C(c2cccnc2)C2CN(C(=O)OCc3ccccc3)CC=C12 (stereo not given)	1	-8	16	-7	-3	-4	nt
O=C1C(=O)c2ccc(-c3ccccc3)cc2-c2ccccc21	5	4	74*	0	6	15	0
Cc1cc(C(=O)OCC(=O)Nc2c(Cl)cccc2Cl)c(C)o1	-3	-5	0	nt	-2	11	nt
CCN(c1ccc(OCC(=O)OCC(=O)c2c(N)n(C)c(=O)n(C)c2=O)cc1)S(=O)(=O)c1ccccc1	-1	-8	53	0	0	8	nt
CC1=CN(S(=O)(=O)c2ccc(C)cc2)C[C@@H]2[C@H]3CC[C@H](C3)[C@H]12	-1	nt	-3	nt	1	nt	nt
COc1ccc(-n2sc3ccc(F)cc3c2=O)cc1	12	-1	-4	nt	-2	0	nt
CC(C)CN(CCCNC(=O)CC1Oc2ccccc2NC1=O)CC(C)C (stereo not given)	2	0	4	0	6	9	nt
